Measured values published in PubChem BioAssay (NCATS).
Records with an inconclusive call do not appear. A call without a number means that no potency is given here. Values without a mark were called inactive. Active and inactive are the calls of the source. Calls come from the whole dose curve; as a rule, active = well fitted curve in the direction sought with a large enough effect; inconclusive = small, poorly fitted or top-dose-only effect, or another doubt; inactive = no such curve, though single readings can be large; an effect the other way counts as inactive or inconclusive. Residues, ends and D or L forms follow the SMILES beside them.

Experiments:
[1] = test system: NIH3T3; experiment: Cytotoxic Profiling of Annotated Libraries Using Quantitative High-Throughput Screening (AID 1296008); conditions: Five cell lines viability, CellTiter-Glo ATP luminescence, 48-72 h; max response: active compounds read low; note: nearly all actives have a fitted effect of over 60% in size
How it was run: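 Cells exposed to compounds for 48 or 72 hr at 37 degrees Celsius. Viability read as ATP-coupled luminescence with CellTiter-Glo after 10 min at room temperature.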

[2] = test system: HACAT; experiment: qHTS assay to identify novel small-molecules to repurpose for Merkel cell carcinoma treatment (AID 1296009); conditions: MCC and control cell lines, CellTiter-Glo viability, 72 h; at 44.8 µM (top of the series) unless noted; note: nearly all actives have a fitted effect of over 60% in size
How it was run: (§1)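 CellTiter-Glo luminescence after 72 hr compound exposure at 37 degree celsius gave cell viability. Libraries NPC and MIPE were run as 8- and 11-point dose responses; RLUs normalized to DMSO (negative) and no-cell (cytotoxicity) controls.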

[3] = test system: HEK293T; experiment: as above; conditions: MCC and control cell lines, CellTiter-Glo viability, 72 h; at 44.8 µM (top of the series) unless noted
How it was run: as §1

[4] = test system: MCC-13; experiment: as above; conditions: MCC and control cell lines, CellTiter-Glo viability, 72 h; series mostly up to 46 µM
How it was run: as §1

[5] = test system: MCC-26; experiment: as above; conditions: MCC and control cell lines, CellTiter-Glo viability, 72 h; series mostly up to 46 µM
How it was run: as §1

[6] = test system: MKL-1; experiment: as above; conditions: MCC and control cell lines, CellTiter-Glo viability, 72 h; series mostly up to 46 µM
How it was run: as §1

[7] = test system: MKL-2; experiment: as above; conditions: MCC and control cell lines, CellTiter-Glo viability, 72 h; series mostly up to 46 µM
How it was run: as §1

[8] = test system: NIH3T3; experiment: as above; conditions: MCC and control cell lines, CellTiter-Glo viability, 72 h; at 44.8 µM (top of the series) unless noted
How it was run: as §1

[9] = test system: UISO; experiment: as above; conditions: MCC and control cell lines, CellTiter-Glo viability, 72 h; series mostly up to 46 µM
How it was run: as §1

[10] = test system: WaGa; experiment: as above; conditions: MCC and control cell lines, CellTiter-Glo viability, 72 h; series mostly up to 46 µM
How it was run: as §1

[11] = test system: C33A; experiment: Primary qHTS to identify gynecologic anti-cancer compounds using libraries of approved drugs and bioactive compounds (AID 1345084); conditions: Gynecologic cancer cell panel viability, ATPlite luminescence, 48 h; series mostly up to 57.5 µM; note: nearly all actives have a fitted effect of over 55% in size
How it was run: (§2)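 Luminescence from the ATPlite ATP-monitoring reagent indicates viable cell number; lower signal means cytotoxicity. Cells received compound 16 h after seeding and were exposed for 48 h across five concentrations.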

[12] = test system: CAOV3; experiment: as above; conditions: Gynecologic cancer cell panel viability, ATPlite luminescence, 48 h; series mostly up to 57.5 µM
How it was run: as §2

[13] = test system: CASKI; experiment: as above; conditions: Gynecologic cancer cell panel viability, ATPlite luminescence, 48 h; series mostly up to 57.5 µM
How it was run: as §2

[14] = test system: Es-2; experiment: as above; conditions: Gynecologic cancer cell panel viability, ATPlite luminescence, 48 h; series mostly up to 57.5 µM
How it was run: as §2

[15] = test system: HeLa; experiment: as above; conditions: Gynecologic cancer cell panel viability, ATPlite luminescence, 48 h; series mostly up to 57.5 µM
How it was run: as §2

[16] = test system: Hek293T; experiment: as above; conditions: Gynecologic cancer cell panel viability, ATPlite luminescence, 48 h, control line for the selectivity index; series mostly up to 57.5 µM
How it was run: as §2

[17] = test system: JEG-3; experiment: as above; conditions: Gynecologic cancer cell panel viability, ATPlite luminescence, 48 h; series mostly up to 57.5 µM
How it was run: as §2

[18] = test system: OV90; experiment: as above; conditions: Gynecologic cancer cell panel viability, ATPlite luminescence, 48 h; series mostly up to 57.5 µM
How it was run: as §2

[19] = test system: CRL-7250; experiment: qHTS assay to identify novel small-molecules to repurpose for Merkel cell carcinoma treatment (AID 1296009); conditions: MCC and control cell lines, CellTiter-Glo viability, 72 h; at 44.8 µM (top of the series) unless noted; note: nearly all actives have a fitted effect of over 60% in size
How it was run: as §1

Clc1ccccc1N1CCNCC1
outcome [1]: inactive
outcome [2]: inactive
outcome [3]: inactive
outcome [4]: inactive
Potency [5]: inactive
Potency [6]: inactive
Potency [7]: inactive
outcome [8]: inactive
Potency [9]: inactive
Potency [10]: inactive
Potency [11]: inactive
outcome [12]: inactive
outcome [13]: inactive
Potency [14]: inactive
Potency [15]: inactive
outcome [16]: inactive
outcome [17]: inactive
Potency [18]: inactive

CC(Cc1ccccc1)N(C)Cc1ccco1 (configuration not stated)
max response [1]: -7.67%
outcome [2]: inactive
outcome [4]: inactive
Potency [5]: inactive
Potency [6]: inactive
Potency [7]: inactive
Potency [9]: inactive
Potency [10]: inactive
Potency [11]: inactive
outcome [12]: inactive
outcome [13]: inactive
Potency [14]: inactive
Potency [15]: inactive
outcome [16]: inactive
outcome [17]: inactive
Potency [18]: inactive

Oc1ccc(Cl)c2cccnc12
outcome [19]: inactive

Cc1onc(-c2c(Cl)cccc2Cl)c1C(=O)Cl
outcome [19]: inactive

COC(=O)[C@H](Cc1ccccc1)NC(=O)[C@@H](N)CC(=O)O (H-Asp-Phe-OMe)
outcome [19]: inactive

NCCCCCC(=O)O
outcome [19]: inactive

CCCCCCCCCCOc1cc2c(=O)c(C(=O)OCC)c[nH]c2cc1OCC
outcome [19]: inactive [at 4.96 µM]

O=C(C1CCCCC1)N1CC(=O)N2CCCc3ccccc3C2C1 (configuration not stated)
outcome [19]: inactive

CN(c1nccc(=O)[nH]1)C1CCN(c2nc3ccccc3n2Cc2ccc(F)cc2)CC1
outcome [19]: inactive

CCCCCCCCCCC[C@@H](C[C@@H]1OC(=O)[C@H]1CCCCCC)OC(=O)[C@H](CC(C)C)NC=O
outcome [19]: inactive

CC(=O)OCC(=O)[C@@]1(OC(C)=O)[C@@H](C)C[C@H]2[C@@H]3C[C@H](F)C4=CC(=O)C=C[C@]4(C)[C@@]3(F)[C@@H](O)C[C@@]21C
outcome [19]: inactive

O=C(O)CCCC[C@@H]1SC[C@@H]2NC(=O)N[C@@H]21
outcome [19]: inactive

Cc1c[nH]c2ccccc12
outcome [19]: inactive

CCOC(=O)C(O)c1ccccc1 (configuration not stated)
outcome [19]: inactive

N[C@@H](COP(=O)(O)O)C(=O)O
outcome [19]: inactive [at 17.4 µM]

CC(C)(Oc1ccc(C2CC2(Cl)Cl)cc1)C(=O)O (configuration not stated)
outcome [19]: inactive [at 92 µM]

CCC(Cc1c(I)cc(I)c(N)c1I)C(=O)O (configuration not stated)
outcome [19]: inactive

O=C(OOC(=O)c1ccccc1)c1ccccc1
outcome [19]: inactive

CC1(C)O[C@H]2CC(=O)OC[C@]23[C@H]2CC[C@@]4(C)[C@H](c5ccoc5)OC(=O)[C@H]5O[C@]54[C@]2(C)C(=O)C[C@@H]13
outcome [19]: inactive [at 17.4 µM]

O=C(O)Cn1c(=O)n(Cc2ccc(Br)cc2F)c(=O)c2ccc(Cl)cc21
outcome [19]: inactive

Nc1ncnc2c1ncn2[C@@H]1O[C@H](COP(=O)(O)O)[C@@H](O)[C@H]1O
outcome [19]: inactive

COc1cc(O)cc(O)c1
outcome [19]: inactive

CCOC(=O)/C=C(C)/C=C/C=C(C)/C=C/c1c(C)cc(OC)c(C)c1C
outcome [19]: inactive

NC(=O)N[C@@H](CCC(=O)O)C(=O)O
outcome [19]: inactive

Cc1c(N(C)CS(=O)(=O)O)c(=O)n(-c2ccccc2)n1C
outcome [19]: inactive

O=C(NC(Cc1cc(=O)[nH]c2ccccc12)C(=O)O)c1ccc(Cl)cc1 (configuration not stated)
outcome [19]: inactive

NS(=O)(=O)c1cc2c(cc1Cl)NC(C(Cl)Cl)NS2(=O)=O (configuration not stated)
outcome [19]: inactive

CCCNC(C)C(=O)Nc1c(C)csc1C(=O)OC (configuration not stated)
outcome [19]: inactive

Cc1cccc(C)c1NC(=O)CN1CCCCCC1
outcome [19]: inactive

NS(=O)(=O)c1cc(Cl)c(Cl)c(S(N)(=O)=O)c1
outcome [19]: inactive

CC(=O)O[C@]1(C(C)=O)CC[C@H]2[C@@H]3C[C@H](C)C4=CC(=O)CC[C@]4(C)[C@H]3CC[C@@]21C
outcome [19]: inactive

COc1cc(/C=C/C(N)=O)cc(OC)c1OC
outcome [19]: inactive

CCN1CCC[C@H]1CNC(=O)c1c(O)c(Cl)cc(Cl)c1OC
outcome [19]: inactive

COc1cc2nc(Cl)nc(N)c2cc1OC
outcome [19]: inactive

Nc1c[n+](N2CCOCC2)no1
outcome [19]: inactive

CS(=O)(=O)c1ccc([C@@H](O)[C@@H](CF)NC(=O)C(Cl)Cl)cc1
outcome [19]: inactive

Cc1cc(NS(=O)(=O)c2ccc(N)cc2)no1
outcome [19]: inactive

CCCCN(CCCC)CCCOC(=O)c1ccc(N)cc1
outcome [19]: inactive

CC(=O)N(CC(O)CO)c1c(I)c(C(=O)NCC(O)CO)c(I)c(C(=O)NCC(O)CO)c1I (configuration not stated)
outcome [19]: inactive

Nc1ccc(S(=O)(=O)Nc2ccccn2)cc1
outcome [19]: inactive

CCN1CCN(C(=O)N[C@@H](C(=O)N[C@@H]2C(=O)N3[C@@H]2SC(C)(C)[C@H]3C(=O)O)c2ccccc2)C(=O)C1=O
outcome [19]: inactive

CC[C@H]1OC(=O)[C@H](C)[C@@H](O[C@H]2C[C@@](C)(OC)[C@@H](O)[C@H](C)O2)[C@H](C)[C@@H](O[C@@H]2O[C@H](C)C[C@H](N(C)C)[C@@H]2O)[C@](C)(O)C[C@@H](C)CN(C)[C@H](C)[C@@H](O)[C@]1(C)O
outcome [19]: inactive

C=CCN1C[C@H](C(=O)N(CCCN(C)C)C(=O)NCC)C[C@@H]2c3cccc4[nH]cc(c34)C[C@H]21
outcome [19]: inactive

O=C(O)c1cc(=O)[nH]c(=O)[nH]1
outcome [19]: inactive

Cc1c(C(=O)NCCO)[n+](=O)c2ccccc2n1[O-]
outcome [19]: inactive
